# Data: ChEMBL document CHEMBL3988442, “University of Dundee, Small-Polar-MMV Screening Library” (2021)
# For some of these results: Measured potencies and affinities stand elsewhere.
# Tests used:
# Parameters in all cases: scale not given: direction of the effect not stated beside the values
# [1] = target: Protein translocase subunit SecA (Escherichia coli (strain K12)) (UniProt P10408); assay: Assay to Identify E. coli SecA ATPase Inhibitors; type: functional; conditions: 30 µM
# [2] = target: T1, Ubiquitin-activating enzyme e1, putative (Leishmania donovani (strain BPK282A1)) (UniProt E9BSI1); assay: Leishmania donovani Ubiquitin Activating Enzyme (LdE1); type: functional; conditions: 30 µM
# T1 sequence (whole entry): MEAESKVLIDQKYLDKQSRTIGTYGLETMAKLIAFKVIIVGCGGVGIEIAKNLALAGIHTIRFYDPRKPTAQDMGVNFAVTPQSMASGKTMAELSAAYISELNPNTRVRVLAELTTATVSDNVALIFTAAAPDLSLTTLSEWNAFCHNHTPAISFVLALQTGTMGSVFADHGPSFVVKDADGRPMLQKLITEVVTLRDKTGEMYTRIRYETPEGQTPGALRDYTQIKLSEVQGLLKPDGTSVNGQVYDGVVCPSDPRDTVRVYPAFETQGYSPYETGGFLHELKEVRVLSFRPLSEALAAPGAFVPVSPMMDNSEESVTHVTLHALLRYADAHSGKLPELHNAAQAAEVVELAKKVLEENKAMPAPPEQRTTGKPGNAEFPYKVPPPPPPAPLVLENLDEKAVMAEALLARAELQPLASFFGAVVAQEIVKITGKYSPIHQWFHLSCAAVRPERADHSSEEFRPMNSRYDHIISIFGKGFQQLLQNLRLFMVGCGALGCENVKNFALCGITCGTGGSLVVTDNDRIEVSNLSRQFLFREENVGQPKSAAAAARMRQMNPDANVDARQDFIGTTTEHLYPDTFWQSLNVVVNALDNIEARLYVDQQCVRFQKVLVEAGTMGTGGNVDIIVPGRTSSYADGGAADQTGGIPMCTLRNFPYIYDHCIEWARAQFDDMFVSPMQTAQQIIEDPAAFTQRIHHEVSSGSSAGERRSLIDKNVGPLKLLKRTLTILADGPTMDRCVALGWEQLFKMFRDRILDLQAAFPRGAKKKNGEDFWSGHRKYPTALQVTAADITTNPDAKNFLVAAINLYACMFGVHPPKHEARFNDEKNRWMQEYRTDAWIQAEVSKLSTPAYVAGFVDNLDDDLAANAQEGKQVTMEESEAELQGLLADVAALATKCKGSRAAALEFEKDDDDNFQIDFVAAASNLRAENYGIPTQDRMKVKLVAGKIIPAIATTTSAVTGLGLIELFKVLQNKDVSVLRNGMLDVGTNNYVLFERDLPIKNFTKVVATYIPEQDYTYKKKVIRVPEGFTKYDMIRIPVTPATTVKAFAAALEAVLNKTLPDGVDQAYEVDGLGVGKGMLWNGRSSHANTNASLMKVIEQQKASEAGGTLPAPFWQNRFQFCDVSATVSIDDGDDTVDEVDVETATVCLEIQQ
# [3] = target: AMP-activated protein kinase, AMPK (Homo sapiens) (UniProt P54646+O43741+P54619+Q9UGJ0+Q9Y478+Q13131+Q9UGI9); assay: AMP-dependent Kinase enzyme assay. An in vitro enzyme assay that detects ADP turnover that is directly proportional to AMPK activity. This uses naive AMPK that is activated during the assay with MK-8722; type: functional; conditions: 30 µM
# [4] = target: Sialic acid-binding Ig-like lectin 9 (Homo sapiens) (UniProt Q9Y336); assay: Hs-Siglec9 ALPHAscreen SOP 20170721; conditions: 10 µM
# Sialic acid-binding Ig-like lectin 9 (Homo sapiens), sequence (Q9Y336 whole entry): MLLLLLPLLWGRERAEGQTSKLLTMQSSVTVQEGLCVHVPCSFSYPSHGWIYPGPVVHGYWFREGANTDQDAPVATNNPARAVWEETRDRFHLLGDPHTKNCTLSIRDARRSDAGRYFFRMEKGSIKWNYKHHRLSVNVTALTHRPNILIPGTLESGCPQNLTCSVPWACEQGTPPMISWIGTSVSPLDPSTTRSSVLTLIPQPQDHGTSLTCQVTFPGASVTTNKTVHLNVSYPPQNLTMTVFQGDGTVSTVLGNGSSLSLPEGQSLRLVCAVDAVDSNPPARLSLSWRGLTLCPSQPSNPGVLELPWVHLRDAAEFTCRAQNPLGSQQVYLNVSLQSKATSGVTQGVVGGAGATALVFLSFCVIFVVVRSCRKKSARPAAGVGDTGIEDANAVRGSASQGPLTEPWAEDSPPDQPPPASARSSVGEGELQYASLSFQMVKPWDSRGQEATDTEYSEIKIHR
# Trypanosoma cruzi = assay: Trypanosoma cruzi phosphomannomutase and mannose-1-phosphate guanylyltransferase assay; type: functional; conditions: 10 µM
# [5] = target: T2, Arginase-2, mitochondrial (Homo sapiens) (UniProt P78540); assay: in vitro enzyme assay to detect the production of urea directly proportional to the activity of Arginase II; type: functional; conditions: 33.3 µM; note: in the data most compounds retested in dose-response had high values
# T2 sequence (whole entry): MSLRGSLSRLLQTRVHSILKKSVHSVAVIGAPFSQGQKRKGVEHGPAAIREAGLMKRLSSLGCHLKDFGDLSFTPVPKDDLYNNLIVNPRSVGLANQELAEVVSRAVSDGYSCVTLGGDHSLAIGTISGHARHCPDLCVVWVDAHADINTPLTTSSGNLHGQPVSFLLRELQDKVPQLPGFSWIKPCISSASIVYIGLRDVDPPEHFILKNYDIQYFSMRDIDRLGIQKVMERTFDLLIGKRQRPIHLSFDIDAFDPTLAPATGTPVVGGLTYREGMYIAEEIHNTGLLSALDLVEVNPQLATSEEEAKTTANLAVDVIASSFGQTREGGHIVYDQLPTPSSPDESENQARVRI
# [6] = target: T3, Proteasome subunit beta (Trypanosoma cruzi) (UniProt O96673); assay: Trypanosoma cruzi proteasome chymotrypsin-like activity (TcProtChymo) assay.; note: in the data most compounds retested in dose-response had high values; type: functional; conditions: 9.37 µM
# T3 sequence (whole entry): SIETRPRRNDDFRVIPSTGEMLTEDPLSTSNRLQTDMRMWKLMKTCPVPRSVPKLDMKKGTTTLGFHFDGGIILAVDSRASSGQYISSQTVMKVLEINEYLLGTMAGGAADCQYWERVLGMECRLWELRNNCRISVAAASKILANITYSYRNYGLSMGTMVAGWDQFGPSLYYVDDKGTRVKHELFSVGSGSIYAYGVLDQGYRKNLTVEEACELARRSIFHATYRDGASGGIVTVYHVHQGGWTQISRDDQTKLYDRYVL
# Homo sapiens = organism: Homo sapiens; assay: To identify inhibition of the IFN signalling (Jak-Stat) pathway via expression of an eGFP reporter gene under the control of an IFN-stimulated response element (ISRE) containing MxA promoter.; type: functional; conditions: 30 µM
# [7] = target: T4, Tyrosyl-tRNA synthetase, putative (Trypanosoma cruzi (strain CL Brener)) (UniProt Q4DSP6); assay: Trypanosoma cruzi tyrosyl tRNA synthetase (TcYRS) _High Tyrosine SOP; type: functional; conditions: 30 µM; note: in the data most compounds retested in dose-response had high values
# T4 sequence (whole entry): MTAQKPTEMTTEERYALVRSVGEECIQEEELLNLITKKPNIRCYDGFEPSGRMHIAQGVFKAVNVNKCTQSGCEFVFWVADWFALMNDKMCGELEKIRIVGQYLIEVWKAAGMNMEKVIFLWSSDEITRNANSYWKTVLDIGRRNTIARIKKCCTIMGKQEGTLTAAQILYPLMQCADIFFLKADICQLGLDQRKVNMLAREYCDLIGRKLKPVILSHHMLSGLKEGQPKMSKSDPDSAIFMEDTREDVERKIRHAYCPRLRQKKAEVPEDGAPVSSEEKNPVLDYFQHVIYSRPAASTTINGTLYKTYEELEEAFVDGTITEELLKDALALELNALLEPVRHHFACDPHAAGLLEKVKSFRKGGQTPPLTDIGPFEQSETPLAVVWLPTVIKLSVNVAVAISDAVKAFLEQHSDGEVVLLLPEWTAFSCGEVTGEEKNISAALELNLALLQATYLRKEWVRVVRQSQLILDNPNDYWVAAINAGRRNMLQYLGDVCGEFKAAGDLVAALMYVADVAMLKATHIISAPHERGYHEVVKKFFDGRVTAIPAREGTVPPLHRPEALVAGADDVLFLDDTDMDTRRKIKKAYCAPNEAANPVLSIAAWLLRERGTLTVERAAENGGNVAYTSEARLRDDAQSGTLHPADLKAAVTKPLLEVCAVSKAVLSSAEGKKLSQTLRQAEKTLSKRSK
# [8] = target: T4, Tyrosyl-tRNA synthetase, putative (Trypanosoma cruzi (strain CL Brener)); assay: Trypanosoma cruzi tyrosyl tRNA synthetase (TcYRS) SOP; type: functional; conditions: 30 µM
# [9] = target: Chromo domain-containing protein 1 (Saccharomyces cerevisiae (strain ATCC 204508 / S288c) (Baker's yeast)) (UniProt P32657); assay: ScCHD-1 Enzyme Inhibition Assay; type: functional; conditions: 30 µM; note: in the data most compounds retested in dose-response had high values
# Chromo domain-containing protein 1 (Saccharomyces cerevisiae (strain ATCC 204508 / S288c) (Baker's yeast)), sequence (P32657 whole entry, the tested form may be a part): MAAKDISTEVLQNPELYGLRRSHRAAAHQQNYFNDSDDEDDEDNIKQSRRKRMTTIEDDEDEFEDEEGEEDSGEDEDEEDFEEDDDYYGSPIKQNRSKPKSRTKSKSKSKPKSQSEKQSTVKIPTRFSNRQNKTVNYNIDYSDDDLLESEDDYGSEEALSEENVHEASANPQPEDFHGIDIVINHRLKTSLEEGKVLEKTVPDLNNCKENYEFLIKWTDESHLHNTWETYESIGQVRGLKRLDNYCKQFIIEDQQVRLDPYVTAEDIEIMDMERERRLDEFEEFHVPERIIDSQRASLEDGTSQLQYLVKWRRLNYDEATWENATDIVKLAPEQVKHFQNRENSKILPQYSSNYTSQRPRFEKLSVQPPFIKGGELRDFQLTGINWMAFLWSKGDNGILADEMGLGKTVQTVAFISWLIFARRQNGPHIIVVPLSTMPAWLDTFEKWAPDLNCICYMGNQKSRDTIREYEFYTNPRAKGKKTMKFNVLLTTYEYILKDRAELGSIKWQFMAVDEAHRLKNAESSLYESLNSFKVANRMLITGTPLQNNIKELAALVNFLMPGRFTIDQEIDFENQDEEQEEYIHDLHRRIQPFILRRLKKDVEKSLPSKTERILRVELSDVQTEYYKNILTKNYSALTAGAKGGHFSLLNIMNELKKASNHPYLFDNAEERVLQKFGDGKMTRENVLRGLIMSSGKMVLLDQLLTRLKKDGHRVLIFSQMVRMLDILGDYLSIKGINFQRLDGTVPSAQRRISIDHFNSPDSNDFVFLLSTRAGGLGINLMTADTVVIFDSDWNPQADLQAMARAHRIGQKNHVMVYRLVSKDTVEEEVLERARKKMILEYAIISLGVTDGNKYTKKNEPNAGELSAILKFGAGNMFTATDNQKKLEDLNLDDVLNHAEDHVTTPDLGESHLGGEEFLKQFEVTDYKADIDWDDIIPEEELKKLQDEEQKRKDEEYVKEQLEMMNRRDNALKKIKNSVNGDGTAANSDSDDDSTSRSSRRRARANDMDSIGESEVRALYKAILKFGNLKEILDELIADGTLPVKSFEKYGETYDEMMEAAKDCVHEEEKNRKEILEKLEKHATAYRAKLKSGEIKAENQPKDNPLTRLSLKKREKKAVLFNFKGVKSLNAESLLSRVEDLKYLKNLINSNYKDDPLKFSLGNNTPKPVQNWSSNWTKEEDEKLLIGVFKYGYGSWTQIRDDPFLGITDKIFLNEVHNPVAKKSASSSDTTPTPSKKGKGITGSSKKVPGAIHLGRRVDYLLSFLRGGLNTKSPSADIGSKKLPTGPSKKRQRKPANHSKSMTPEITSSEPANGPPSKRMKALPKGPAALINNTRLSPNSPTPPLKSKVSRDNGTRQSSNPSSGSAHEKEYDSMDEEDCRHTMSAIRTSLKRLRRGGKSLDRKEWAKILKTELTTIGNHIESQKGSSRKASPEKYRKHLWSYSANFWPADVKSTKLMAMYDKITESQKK
# Protein translocase subunit SecA (Escherichia coli (strain K12)), sequence (P10408 whole entry): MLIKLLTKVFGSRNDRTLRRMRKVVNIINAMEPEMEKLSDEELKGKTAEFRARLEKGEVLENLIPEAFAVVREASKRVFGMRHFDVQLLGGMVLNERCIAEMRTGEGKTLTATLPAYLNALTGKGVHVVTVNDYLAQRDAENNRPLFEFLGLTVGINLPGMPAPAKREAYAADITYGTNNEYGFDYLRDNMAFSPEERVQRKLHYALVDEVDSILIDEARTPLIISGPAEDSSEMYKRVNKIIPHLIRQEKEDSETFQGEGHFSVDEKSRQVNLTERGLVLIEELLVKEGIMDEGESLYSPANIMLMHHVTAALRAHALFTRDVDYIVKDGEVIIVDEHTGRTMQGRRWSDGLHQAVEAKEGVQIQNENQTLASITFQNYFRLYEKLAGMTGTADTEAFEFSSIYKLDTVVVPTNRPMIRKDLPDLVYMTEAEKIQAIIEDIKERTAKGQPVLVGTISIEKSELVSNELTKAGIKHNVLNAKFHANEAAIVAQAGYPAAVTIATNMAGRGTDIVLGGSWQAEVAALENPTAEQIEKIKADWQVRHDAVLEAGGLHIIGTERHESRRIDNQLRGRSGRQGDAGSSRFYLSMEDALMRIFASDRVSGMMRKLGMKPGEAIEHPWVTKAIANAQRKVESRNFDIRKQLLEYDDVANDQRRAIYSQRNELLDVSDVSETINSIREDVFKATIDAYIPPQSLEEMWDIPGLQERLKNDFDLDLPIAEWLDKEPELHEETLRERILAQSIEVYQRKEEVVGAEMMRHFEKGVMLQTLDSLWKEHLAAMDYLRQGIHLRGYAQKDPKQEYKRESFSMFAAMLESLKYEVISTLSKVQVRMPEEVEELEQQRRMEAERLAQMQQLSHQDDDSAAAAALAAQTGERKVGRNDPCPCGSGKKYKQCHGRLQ
Structure (SMILES),Percent Effect [1],Percent Effect [2],Percent Effect [3],Percent Effect [4],Percent Effect (Trypanosoma cruzi),Percent Effect [5],Percent Effect [6],Percent Effect (Homo sapiens),Percent Effect [7],Percent Effect [8],Percent Effect [9]
CSc1ccc(CNC(c2ccccc2)c2nccn2C)cc1 (stereo unspecified),-5.49%,21.6%,-4%,8.74%,7.71%,-2.77%,11.1%,24.1%,10.9%,30.5%,-6.68%
Cc1ncsc1C(=O)NC1CCN(CC(=O)NCc2ccccc2)CC1,-3.36%,13.2%,0.646%,1.72%,2.71%,-1.8%,7.02%,-2.18%,9.36%,16.1%,-2.75%
O=C(c1cc2c(s1)CCC2)N1CCCCC1Cn1cccn1 (stereo unspecified),-4.04%,10.8%,-1.14%,3.35%,-5.11%,-3.88%,-0.539%,2.18%,4.95%,6.1%,1.75%
O=S1(=O)C[C@@H]2[C@H](C1)N(Cc1ncc[nH]1)CCN2CC1CC1,-2.38%,0%,-1.5%,-1.31%,-3.28%,1.43%,3.45%,1.15%,5.82%,14.6%,-2.92%
Cn1cccc1C(=O)Nc1cc(F)ccc1OCC1CCCO1 (stereo unspecified),-2.17%,-2.6%,2.66%,13.6%,6.74%,2.85%,0.507%,4.16%,-5.83%,0%,-1.65%
Cc1nn(C)c(Cl)c1C1CCCN1CC(=O)NCc1ccccn1 (stereo unspecified),-0.227%,1.27%,8.81%,-1.21%,0.513%,-0.215%,12.2%,22.5%,4.17%,10.1%,3%
CCC(NC(=O)C1CCN(S(C)(=O)=O)CC1)c1ccc(OC)c(C)c1 (stereo unspecified),-0.552%,2.6%,0.574%,27.4%,4.03%,-4.14%,15.3%,-3.86%,2.15%,1.24%,120%
Cc1nc(CNC(C)c2ccc(OCC(=O)NC3CC3)cc2)cs1 (stereo unspecified),-1.09%,19%,-0.957%,-2.32%,-2.15%,-8.82%,23.8%,3.09%,4.17%,-48.1%,-24.3%
N#Cc1ccccc1CN1CCCCC1Cn1cncn1 (stereo unspecified),-0.27%,13.5%,-13.3%,-8.54%,-5.38%,0%,-0.54%,15.9%,9.36%,13.6%,-5.63%
Cc1ccc(C(=O)N2CCN(CCCSCC#N)CC2)o1,-3.54%,-5.48%,1.04%,10.8%,1.98%,-2.4%,6.42%,18.1%,4.17%,11.1%,0.208%
CCc1ncncc1C(=O)NCCN1CCC(C)CC1,-1.34%,-4.17%,-7.77%,0.13%,5.54%,-2.21%,4.21%,-30.7%,1.05%,0%,-2.04%
